Molecules are shown by their SMILES. Results filed as inconclusive are left out. Where a call stands in place of a potency, no number is given. Activity calls are given as the source filed them. The call rests on the fitted dose curve; in most records, active means well fitted activation curve with a large enough effect; inconclusive means small, poorly fitted or top-dose-only effect; inactive means no such curve, though single readings can be large or run the other way.

A short description of this assay: qHTS for Activators of Parkin Expression: LOPAC Validation Assay (FLuc Reporter) (AID 720573). The conditions noted are these: Cell line, PRKN promoter firefly luciferase reporter; series mostly up to 46.1 µM. From the text: Parkin is an E3 ubiquitin ligase localized in the cytosol of cells expressed in many tissues, including brain, skeletal muscle, heart and liver tissues. One hour after stress induction by mitochondrial uncouplers (which mimic mitochondria damage by decreasing the mitochondrial inner membrane electrochemical gradient that is used to produce ATP), Parkin translocates from the cytosol to mitochondria in many cultured cell types, including neurons and HeLa cells. Administration of other mitochondrial poisons, such as Paraquat and azide in cells lacking mitochondrial DNA (mtDNA), induces Parkin translocation to mitochondria. […] It was proposed that Parkin (together with Pink1) mediates a mitochondrial quality control pathway to maintain organelle population fidelity by removing damaged mitochondria. Understanding the normal physiologic role of Parkin (and Pink1) may uncover novel treatment strategies for sporadic Parkinson's disease patients with mutation in these genes.
A cell based qHTS in 1536 well format was developed assess modulation of Parkin expression using a neuronal cell line that stably expresses a stably expresses a luminescent coincidence reporter (FLuc and NLuc reporters) behind the Parkin promoter. The LOPAC library is used to validate the assay for quantitative high-throughput screening. The data herein reports the signal from the FLuc reporter. An increase in this signal = activation of Parkin expression. For this assay , a positive control normalized signal increase corresponding to a high quality qHTS curve class in both luminescent channels is the desired outcome for this assay.
NIH Chemical Genomics Center [NCGC]
NIH Molecular Libraries Probe Centers Network [MLPCN]
Assay Submitter (PI): Richard Youle, National Institute of Neurological Disorders and Strokes (NINDS), NIH
[1] Narendra, D., et al., Parkin is recruited selectively to impaired mitochondria and promotes their autophagy. J Cell Biol, 2008. 183(5): p. 795-803.
[2] Suen, D.F., et al., Parkin overexpression selects against a deleterious mtDNA mutation in heteroplasmic cybrid cells. Proc Natl Acad Sci U S A, 2010. […] 11835-40.
[3] Cheng K, Inglese J. A coincedence reporter-gene system for high-throughput screening. Nat Methods. 2012: 9(10);937
Five microliters (1,500 cells/well) of the Parkin coincidence reporter cells were seeded to 1536 well assay plates (Greiner Catalog # 789173-F) and incubated at 37 C, 5% CO2 for 24 hours. Compounds (23 nL) were pinned using the Kalypsys robotic system equipped with 1536 pin head adaptor in 7-point dose response. The assay plates were incubated for additional 24 hr at 37 C, 5% CO2 followed by a volume reduction in each well to 2 uL using an automated plate washer/aspirator. Following the volume reduction,2 uL of FLuc detection reagent and plates were incubated for 10 minutes at room temperature. The FLuc luminescence signal was obtained using the PerkinElmer ViewLux plate imager and then 2 uL of NanoLuc detection reagent was added to the plates. After another 10 minute incubation, NanoLuc signal was obtained using the PerkinElmer ViewLux plate imager as before. Data from each channel was normalized to DMSO (neutral control) and the positive control compounds (100%).
Take `Cc1ccccc1N1C(=O)c2cc(S(N)(=O)=O)c(Cl)cc2NC1C` (stereo not given): the Potency result was “inactive”.
The same measure for `CCOC(=O)c1ncn2c1CN(C)C(=O)c1cc(F)ccc1-2`: “inactive”.
The same measure for `O=C(c1ccc(F)cc1)C1CCN(CCn2c(=O)[nH]c3ccccc3c2=O)CC1`: “inactive”; for `CCCNCC(O)COc1ccccc1C(=O)CCc1ccccc1` (stereo not given): “inactive”.
For the compound `NC12CC3CC(CC(C3)C1)C2`, the Potency result was “inactive”.
As for `CC(C)(Oc1ccc(C2CC2(Cl)Cl)cc1)C(=O)O` (stereo not given), the entry is “inactive”; as for `COc1cc2c(c(OC)c1OC)-c1ccc(OC)c(=O)cc1[C@@H](NC(C)=O)CC2`, “inactive”.
As for `NCCCCCC(=O)O`, the entry is “inactive”; as for `CC(C(=O)O)c1cccc(C(=O)c2ccccc2)c1` (stereo not given), “inactive”; as for `Clc1ccc2c(c1)C(N1CCNCC1)=Nc1ccccc1O2`, “inactive”.
As for `Nc1nc2c(ncn2COC(CO)CO)c(=O)[nH]1`, the entry is “inactive”; as for `CN1CCN(C2=Nc3cc(Cl)ccc3Nc3ccccc32)CC1`, “inactive”.
With `COc1nc(C)nc(Cl)c1NC1=NCCN1`, the Potency entry was “inactive”.
As to `Cc1cc(C(C)(C)C)c(O)c(C)c1CC1=NCCN1`, the Potency entry was “inactive”.
Consider `CN(C)c1nc(N(C)C)nc(N(C)C)n1`, for which the Potency result was “inactive”.
As for `CC[N+](CC)(CC)CCOc1cccc(OCC[N+](CC)(CC)CC)c1OCC[N+](CC)(CC)CC`, the entry is “inactive”; as for `CN(C)CCC=C1c2ccccc2C=Cc2ccccc21`, “inactive”.
On to `CCC1(c2ccccc2)C(=O)NCNC1=O`, for which the Potency entry was “inactive”.
The same measure for `Nc1c2c(nc3ccccc13)CCCC2`: “inactive”; for `N[C@@H](Cc1c[nH]c2ccc(O)cc12)C(=O)O`: “inactive”; for `Cc1cn([C@H]2C=C[C@@H](CO)O2)c(=O)[nH]c1=O`: “inactive”.
As for `CC#C[C@]1(O)CC[C@H]2[C@@H]3CCC4=CC(=O)CCC4=C3[C@@H](c3ccc(N(C)C)cc3)C[C@@]21C`, the entry is “inactive”.
In the case of `OCCN1CCN(CCCN2c3ccccc3Sc3ccc(C(F)(F)F)cc32)CC1`, the Potency entry was “inactive”.
As for `C[C@](N)(Cc1ccc(O)c(O)c1)C(=O)O`, the entry is “inactive”; as for `Cc1ccc(C(=O)Nc2ccc(S(=O)(=O)O)c3cc(S(=O)(=O)O)cc(S(=O)(=O)O)c23)cc1NC(=O)c1cccc(NC(=O)Nc2cccc(C(=O)Nc3cc(C(=O)Nc4ccc(S(=O)(=O)O)c5cc(S(=O)(=O)O)cc(S(=O)(=O)O)c45)ccc3C)c2)c1`, “inactive”; as for `CN1CCC(=C2c3ccccc3CC(=O)c3sccc32)CC1`, “inactive”.
The same measure for `Cc1cc(C(C)(C)C)cc(C)c1CC1=NCCN1`: “inactive”; for `CCOC(=O)C(C)(C)Oc1ccc(Cl)cc1`: “inactive”; for `Clc1ccccc1C(c1ccccc1)(c1ccccc1)n1ccnc1`: “inactive”.
Take `CC(CCc1ccc(O)cc1)NCCc1ccc(O)c(O)c1` (stereo not given): the Potency entry is “inactive”.
The same measure for `CN(C)CCCN1c2ccccc2CCc2ccc(Cl)cc21`: “inactive”; for `Nc1nnc(-c2cccc(Cl)c2Cl)c(N)n1`: “inactive”.
As for `COc1ccccc1OCCNCC(O)COc1cccc2[nH]c3ccccc3c12` (stereo not given), the entry is “inactive”.
For `CNCCCC12CCC(c3ccccc31)c1ccccc12`, the Potency entry is “inactive”.
Regarding `Clc1ccc(C(c2ccccc2Cl)C(Cl)Cl)cc1` (stereo not given), the Potency result was “inactive”.
As for `CN1C2CCC1CC(OC(=O)C(CO)c1ccccc1)C2` (stereo not given), the entry is “inactive”.
The same measure for `NC(=O)OCC(COC(N)=O)c1ccccc1`: “inactive”; for `O=C(CCCN1CCC(O)(c2ccc(Cl)cc2)CC1)c1ccc(F)cc1`: “inactive”.
As for `COc1ccc2[nH]cc(CCNC(C)=O)c2c1`, the entry is “inactive”; as for `Cc1cn([C@H]2C[C@H](N=[N+]=[N-])[C@@H](CO)O2)c(=O)[nH]c1=O`, “inactive”.
